Experimental data as given in PubChem BioAssay AID686978 (National Center for Advancing Translational Sciences (NCATS), 2013).
Among all 420,000 compounds or so, about 64,000 (15%) were called active. About 27% were inconclusive and are not listed. These entries were drawn from the full list. A number with no mark means an inactive call. Calls come from the whole dose curve; as a rule, active = well fitted inhibition curve with a large enough effect; inconclusive = small, poorly fitted or top-dose-only effect; inactive = flat fitted curve, though single readings scatter.

Experiment: qHTS for Inhibitors of human tyrosyl-DNA phosphodiesterase 1 (TDP1): qHTS in cells in absence of CPT; note: nearly all actives have a fitted effect of over 55% in size
Settings: DT40 Tdp1-/- hTDP1 cells, no CPT, ATP luminescence, 48 h; activity change, negative = growth inhibition: at 46.2 µM (top of the series)
In short: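 Camptothecin absent (DMSO only). Human TDP1-complemented DT40 knockout cells, 400 cells/well, 37 °C for minimum 48 hr; ATP measured via CellTiter-Glo, 30 min dark incubation, luminescence.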
% is set by controls: 0 for no effect and ±100 for the full control effect; potency is the fitted concentration of half-maximal effect.

| SMILES | activity change, negative = growth inhibition [%] | Potency |
| --- | --- | --- |
| COc1ccc(-c2nc(SCC(=O)N3CCCC3)n[nH]2)cc1 | -14.3 |  |
| CCOC(=O)Cn1c(=O)oc2cc(S(=O)(=O)NCC3CCCO3)ccc21 (stereo not given) | -6.29 |  |
| CCOc1cccc(C(=O)Nc2cccnc2)c1 | -13 |  |
| COc1cc2c(C(=O)O)c(C)n(C)c2c2ccccc12 | 25.6 |  |
| Cc1ccc(CSc2nc3ccsc3c(=O)n2CCC(C)C)cc1 |  | 23.1 µM (active) |
| O=C(NC(=S)Nc1ccc(S(=O)(=O)N2CCOCC2)cc1)c1ccccc1[N+](=O)[O-] | -27.2 |  |
| COC(=O)COc1ccc2oc(=O)cc(C)c2c1 | -6.39 |  |
| Cc1ccc(OCC(=O)OCc2cc(=O)n3nc(C4CC4)sc3n2)cc1 | -8.76 |  |
| Cc1cc(C)cc(OCC(=O)Nc2ccc(S(=O)(=O)Nc3ccccn3)cc2)c1 | -19.5 |  |
| COC(=O)C(Cc1c[nH]c2ccccc12)NC(=O)CCNC(=O)c1ccco1 (stereo not given) | -2.46 |  |
| c1ccc(CCN2CN=C(Nc3nc4ccccc4o3)NC2)cc1 | -27.1 |  |
| CCc1nnc(NC(=O)CSc2nc(SC)ns2)s1 | -24.6 |  |
| COc1cc2[nH]c(=S)n(Cc3ccc(F)cc3)c(=O)c2cc1OC | -23.7 |  |
| COc1ccc(N(CC(=O)Nc2cc(OC)ccc2OC)S(=O)(=O)c2c(C)noc2C)cc1 |  | 23.1 µM (active) |
| CCc1nn(CC(=O)N2CCN(CC)CC2)c(=O)c2cccn12 | -0.686 |  |
| COC(=O)CSc1nc(C)c2ccc(OC)cc2n1 | -3.51 |  |
| CC1C=CCC2C(=O)N(c3cccc(C(=O)N4CCCCCC4)c3)C(=O)C12 (stereo not given) | -13 |  |
| CC1=C/C(=N\OS(=O)(=O)c2ccccc2)C=CC1=O |  | 1 µM (active) |
| CCOC(=O)[C@@H]1[C@H]2COc3ccc(Br)cc3[C@H]2N2C(=O)N(c3ccc(C)cc3)C(=O)[C@@]12C |  | 20.6 µM (active) |
| COc1ccc(OC)c(C(=O)NC2CCCc3c2cnn3-c2cc(C)cc(C)c2)c1 (stereo not given) |  | 16.4 µM (active) |
| Cc1cc(C)cc(NC(=O)N(C)Cc2ccccc2)c1 | -6.83 |  |
| CC(C)[C@@H](NC(=O)OC(C)(C)C)C(=O)NCC1CCC(C(=O)N[C@@H](Cc2ccccc2)C(=O)O)CC1 (stereo not given in full) | -10.5 |  |
| CC(=O)NC(Cc1c[nH]c2ccccc12)C(=O)NCCc1ccccc1 (stereo not given) | -12.3 |  |
| CCOC(=O)C1=CCC2C(=O)N(Cc3ccccc3)C(=O)C12 (stereo not given) | -11.7 |  |
| CCOc1cc(CO)ccc1OCC(=O)N1CCCCC1 | 3.17 |  |

| SMILES | activity change, negative = growth inhibition [%] | Potency |
| --- | --- | --- |
| CCN(CCCNC(=O)C1CCN(S(=O)(=O)c2cnc[nH]2)CC1)c1ccccc1 | -18.9 |  |
| Cc1sc2nc(SCCO)n(-c3ccccc3)c(=O)c2c1C |  | 13 µM (active) |
| CC[C@]12c3[nH]c4ccc(OC)cc4c3CCN1C(=O)C(CC(=O)NCc1ccco1)C[C@@H]2C(=O)N1CCN(C(=O)C2CC2)CC1 (stereo not given in full) | -14.6 |  |
| COc1ccccc1-c1cc2nc(C)c(CCC(=O)O)c(C)n2n1 | -10.6 |  |
| CCOC(=O)C(C)Oc1cccc2c(=O)n(CC(=O)N3CCc4ccccc43)ccc12 (stereo not given) | -8.97 |  |
| CCN1/C(=C/C(=S)Nc2ccccc2)Sc2ccccc21 |  | 4.11 µM (active) |
| O=C(NCCc1ccccc1)C(=O)NCC(c1ccco1)S(=O)(=O)c1ccccc1 (stereo not given) | -56.5 |  |
| O=C1CC[C@@H](C(=O)N2CSC[C@@H]2C(=O)Nc2ccc(C(F)(F)F)cc2)N1 | -23.9 |  |
| NC1=CC(=O)C(=O)c2cccnc21 |  | 3.66 µM (active) |
| CCN1N=C(c2ccccc2)CCC1=O | 0.898 |  |
| CCC(=O)Nc1cccc(NC(=O)c2cccnc2)c1 | 7.17 |  |
| COc1ccccc1CNCc1cccs1 | -9.52 |  |
| Cc1ccc(/C=N/NC(=S)NC2CCCCC2)o1 |  | 4.11 µM (active) |
| c1cnc(N2CCN(c3ccc4ccccc4n3)CC2)nc1 |  | 18.4 µM (active) |
| O=C(c1cccc(Br)c1)N1CCN(C2=NS(=O)(=O)c3ccccc32)CC1 | -10.2 |  |
| COCCCNC(=O)C1CC(=O)N(CCc2ccccc2)C1 (stereo not given) | -0.222 |  |
| Cc1ccccc1N1CCN(CCCN2C(=O)C3CCCCN3C2=O)CC1 (stereo not given) | -19.9 |  |
| Cc1cccc(C(=O)OC(C)CN2CCN(C)CC2)c1 (stereo not given) | -23.2 |  |
| C[C@H]1CC[C@]2(O[C@@H](CCO)C[C@@H](O)[C@@H]2O)O1 | -14.8 |  |
| COc1ccc(-c2onc3ccc(C(C)=O)cc23)cc1 | -13.7 |  |
| COc1cc(Cl)c(C)cc1NC(=O)[C@@H]1CCCN1C(=O)c1cccs1 | -3.66 |  |
| Cc1ncc([N+](=O)[O-])n1CCOC(=O)c1ccc(Br)cc1 | -19.1 |  |
| CC(C)(C)c1ccccc1NC(=O)CN1C(=O)NC2(CCCC2)C1=O | -9.88 |  |
| COc1ccc(-c2cc(C(=O)NCc3ccco3)no2)cc1OC | -3.72 |  |
| COc1ccc2c(c1)Cc1sc(NC(=O)c3ccccc3Br)nc1-2 |  | 18.4 µM (active) |
